What all share (conditions): mRNA level, 48 h; actives raise or lower the signal
Read-out in experiment [1]: ABC Transporter (ABCB11), ABCB11 (gene 8647)
The experiment can be described thus: LTEA_HepaRG_ABCB11: Life Technologies and Expression Analysis (LTEA) Assay for ABC Transporter (ABCB11) using HepaRG (AID 2283463). The essentials:
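ABCB11 transcript levels are read by Fluidigm TaqMan qRT-PCR after 48 h chemical treatment of human HepaRG cells. Concentrations span 100 uM downward in half-log steps with 0.5% DMSO; gain or loss is fitted against DMSO controls.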

Read-out in experiment [2]: ABC Transporter (ABCC2), ABCC2 (gene 1244)
As to the kind of experiment: LTEA_HepaRG_ABCC2: Life Technologies and Expression Analysis (LTEA) Assay for ABC Transporter (ABCC2) using HepaRG (AID 2283464). In short, it runs like this: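 qRT-PCR (TaqMan, Fluidigm array) read-out of ABCC2 mRNA, normalized to three housekeeping genes. Differentiated HepaRG cells were treated 48 h in serum-free induction medium with 8-point half-log series from 100 uM in 0.5% DMSO; curves fitted bidirectionally relative to DMSO.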

Read-out in experiment [3]: Broad substrate specificity ATP-binding cassette transporter ABCG2 (Homo sapiens) (UniProt Q9UNQ0)
As to the kind of experiment: LTEA_HepaRG_ABCG2: Life Technologies and Expression Analysis (LTEA) Assay for ABC Transporter (ABCG2) using HepaRG (AID 2283465). In short, it runs like this:
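Read-out is ABCG2 mRNA induction or loss quantified by qRT-PCR after 48 h chemical treatment of human HepaRG cells, normalized to three housekeeping genes. Concentrations reached 100 uM top in half-log steps; fitting was bidirectional against 0.5% DMSO.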

Read-out in experiment [4]: ATP-citrate lyase (ACLY), ACLY (gene 47)
As to the kind of experiment: LTEA_HepaRG_ACLY: Life Technologies and Expression Analysis (LTEA) Assay for ATP-citrate lyase (ACLY) using HepaRG (AID 2283466). The essentials:
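HepaRG, 48 h exposure, 8-pt half-log dilutions (top 100 uM), 0.5% DMSO. Readout: ACLY mRNA, TaqMan qRT-PCR, housekeeping-normalized (ACTB/GAPDH/POLR2A). Bidirectional curve fit vs DMSO.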

Read-out in experiment [5]: Peroxisomal acyl-coenzyme A oxidase 1 (ACOX1) gene, ACOX1 (gene 51)
As to the kind of experiment: LTEA_HepaRG_ACOX1: Life Technologies and Expression Analysis (LTEA) Assay for Peroxisomal acyl-coenzyme A oxidase 1 (ACOX1) gene using HepaRG (AID 2283467). The essentials: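 Measured by qRT-PCR against three housekeeping genes: ACOX1 transcript change in human HepaRG cells after 48 h dosing. Concentrations ran up to 100 uM in half-log steps. Curves were fitted bidirectionally relative to 0.5% DMSO.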

Read-out in experiment [6]: Alkaline Phosphatase, Placental (ALPP) gene, ALPP (gene 250)
The experiment can be described thus: LTEA_HepaRG_ALPP: Life Technologies and Expression Analysis (LTEA) Assay for Alkaline Phosphatase, Placental (ALPP) gene using HepaRG (AID 2283468).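 For AC50: differentiated human HepaRG liver cells in serum-free induction medium.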 In short, it runs like this: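 qRT-PCR readout of ALPP mRNA (Fluidigm TaqMan), normalized to ACTB/GAPDH/POLR2A, after 48 h chemical exposure of HepaRG cells; 8-point half-log series, top 100 uM, 0.5% DMSO vehicle. Bidirectional curve fit versus DMSO baseline.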

Read-out in experiment [7]: Bcl-2 (BAD) gene, BAD (gene 572)
As to the kind of experiment: LTEA_HepaRG_BAD: Life Technologies and Expression Analysis (LTEA) Assay for Bcl-2 (BAD) gene using HepaRG (AID 2283469). In short, it runs like this:
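BAD transcript change, measured by qRT-PCR against three housekeeping genes and fitted in both directions relative to 0.5% DMSO, after 48 h chemical treatment of human HepaRG liver cells at concentrations up to 100 uM.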

Read-out in experiment [8]: Bcl-2 (BAX) gene, BAX (gene 581)
As to the kind of experiment: LTEA_HepaRG_BAX: Life Technologies and Expression Analysis (LTEA) Assay for Bcl-2 (BAX) gene using HepaRG (AID 2283470). The essentials:
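Concentration-response endpoint fitted in both directions relative to 0.5% DMSO vehicle. Human HepaRG cultures receive test chemicals for 48 h at up to 100 uM; BAX mRNA is quantified by qRT-PCR against housekeeping genes.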

Read-out in experiment [9]: adenosine kinase (ADK) gene, ADK (gene 132)
The experiment can be described thus: LTEA_HepaRG_ADK: Life Technologies and Expression Analysis (LTEA) Assay for adenosine kinase (ADK) gene using HepaRG (AID 2283471). The essentials: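 HepaRG (human liver), 48 h chemical exposure, 8-pt half-log series, top 100 uM, 0.5% DMSO vehicle. Readout: ADK mRNA by qRT-PCR vs housekeeping genes; bidirectional curve fit relative to DMSO baseline.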

Read-out in experiment [10]: Alpha-fetoprotein (AFP) gene, AFP (gene 174)
As to the kind of experiment: LTEA_HepaRG_AFP: Life Technologies and Expression Analysis (LTEA) Assay for Alpha-fetoprotein (AFP) gene using HepaRG (AID 2283472). In short, it runs like this:
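After a 48 h plating period, cells are moved to serum-free induction medium and dosed in duplicate (100 uM maximum, half-log dilutions, 0.5% DMSO) for another 48 h. Total RNA goes to TaqMan qRT-PCR; AFP signal is housekeeping-normalized.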

Read-out in a further experiment: BCL2L11 (gene 10018)
As to the kind of experiment: LTEA_HepaRG_BCL2L11: Life Technologies and Expression Analysis (LTEA) Assay for Bcl-2 (BCL2L11) gene using HepaRG (AID 2283473). In short, it runs like this: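 HepaRG, 48 h exposure, 8-pt half-log series from 100 uM in 0.5% DMSO, duplicates; qRT-PCR (Fluidigm TaqMan) for BCL2L11, housekeeping-normalized; bidirectional curve fit relative to DMSO baseline.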

Read-out in experiment [11]: Apolipoprotein A-V (APOA5) gene, APOA5 (gene 116519)
The experiment can be described thus: LTEA_HepaRG_APOA5: Life Technologies and Expression Analysis (LTEA) Assay for Apolipoprotein A-V (APOA5) gene using HepaRG (AID 2283474). The essentials: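 HepaRG, 48 h chemical exposure in serum-free induction medium, 8-pt half-log series (top 100 uM), 0.5% DMSO vehicle, duplicates. Readout: APOA5 mRNA by qRT-PCR, housekeeping-normalized; bidirectional fit vs DMSO baseline.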

Read-out in experiment [12]: Apoptosis regulator Bcl-2 (Homo sapiens) (UniProt P10415)
The experiment can be described thus: LTEA_HepaRG_BCL2: Life Technologies and Expression Analysis (LTEA) Assay for Bcl-2 gene using HepaRG (AID 2283475). In short, it runs like this:
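Expression change of BCL2 mRNA in HepaRG after 48 h dosing, quantified by TaqMan qRT-PCR against three endogenous controls. Concentration-response used eight points up to 100 uM, vehicle 0.5% DMSO.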

Read-out in experiment [13]: Bcl-2 (BID) gene, BID (gene 637)
The experiment can be described thus: LTEA_HepaRG_BID: Life Technologies and Expression Analysis (LTEA) Assay for Bcl-2 (BID) gene using HepaRG (AID 2283476). In short, it runs like this: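 Gain or loss of BID expression is fitted relative to 0.5% DMSO vehicle. Human HepaRG liver cells received a 48 h chemical exposure over an eight-point concentration range.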

Read-out in the next experiment: Caspase-3 (Homo sapiens) (UniProt P42574)
As to the kind of experiment: LTEA_HepaRG_CASP3: Life Technologies and Expression Analysis (LTEA) Assay for cysteine-aspartic acid protease (CASP3) using HepaRG (AID 2283477). In short, it runs like this:
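HepaRG, 48 h exposure, 8 conc. (top 100 uM, half-log steps, duplicate), 0.5% DMSO vehicle; qRT-PCR of CASP3 transcript, housekeeping-normalised (ACTB/GAPDH/POLR2A); bidirectional curve fit vs DMSO baseline.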

Read-out in experiment [14]: Cytochrome P450 (CYP24A1), CYP24A1 (gene 1591)
The experiment can be described thus: LTEA_HepaRG_CYP24A1: Life Technologies and Expression Analysis (LTEA) Assay for Cytochrome P450 (CYP24A1) using HepaRG (AID 2283478). The essentials: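 qRT-PCR read-out: CYP24A1 transcript levels normalized to three housekeeping genes, bidirectional curve fits against 0.5% DMSO baseline. Human HepaRG cells treated 48 h with chemicals at eight concentrations from 100 uM in half-log steps.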

Read-out in experiment [15]: Cytochrome P450 (CYP1A2), CYP1A2 (gene 1544)
As to the kind of experiment: LTEA_HepaRG_CYP1A2: Life Technologies and Expression Analysis (LTEA) Assay for Cytochrome P450 (CYP1A2) using HepaRG (AID 2283479). The essentials: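 HepaRG, 48 h exposure, top 100 uM, half-log 8-pt, 0.5% DMSO vehicle, duplicates. Readout: TaqMan qRT-PCR of CYP1A2 mRNA, housekeeping-normalized (ACTB/GAPDH/POLR2A). Gain/loss fit relative to DMSO baseline.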

Read-out in experiment [16]: cysteine-aspartic acid protease (CASP8), CASP8 (gene 841)
As to the kind of experiment: LTEA_HepaRG_CASP8: Life Technologies and Expression Analysis (LTEA) Assay for cysteine-aspartic acid protease (CASP8) using HepaRG (AID 2283480). In short, it runs like this: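 HepaRG, 48 h exposure, duplicate wells; 8 conc, half-log from 100 uM, 0.5% DMSO. Serum-free induction medium. CASP8 mRNA by TaqMan qRT-PCR, norm. ACTB/GAPDH/POLR2A; gain/loss fitted vs DMSO.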

Read-out in experiment [17]: Cytochrome P450 (CYP2B6), CYP2B6 (gene 1555)
The experiment can be described thus: LTEA_HepaRG_CYP2B6: Life Technologies and Expression Analysis (LTEA) Assay for Cytochrome P450 (CYP2B6) using HepaRG (AID 2283481). In short, it runs like this:
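Read-out is CYP2B6 mRNA by TaqMan qRT-PCR, normalized to three housekeeping genes and fitted bidirectionally against 0.5% DMSO baseline. Human HepaRG cells received test chemicals for 48 h, top concentration 100 uM, half-log dilutions.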

Read-out in experiment [18]: Cytochrome P450 2C19 (Homo sapiens) (UniProt P33261)
As to the kind of experiment: LTEA_HepaRG_CYP2C19: Life Technologies and Expression Analysis (LTEA) Assay for CYP2C19 using HepaRG (AID 2283482). The essentials:
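HepaRG, 48 h chemical exposure, 8-pt half-log series from 100 uM in 0.5% DMSO, duplicates. Readout: CYP2C19 mRNA by TaqMan qRT-PCR, housekeeping-normalized. Bidirectional fit vs DMSO baseline; phenobarbital 1mM as induction control.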

Calls of active or inactive are those of the source. Rule for the calls: active = hit-call score of the fitted dose curve at least 0.9, where 1 is the maximum; inactive = score below 0.9.

Chain of Caspase-3 (Homo sapiens) (P42574 whole entry, looked up): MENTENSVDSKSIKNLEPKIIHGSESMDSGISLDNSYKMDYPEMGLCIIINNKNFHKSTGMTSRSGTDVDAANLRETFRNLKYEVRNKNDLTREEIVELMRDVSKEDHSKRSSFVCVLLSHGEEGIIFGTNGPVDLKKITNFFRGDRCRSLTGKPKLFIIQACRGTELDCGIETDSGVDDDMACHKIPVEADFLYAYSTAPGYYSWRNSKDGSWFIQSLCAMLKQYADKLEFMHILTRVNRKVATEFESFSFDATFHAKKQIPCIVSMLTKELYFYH
Chain of Cytochrome P450 2C19 (Homo sapiens) (P33261 whole entry, looked up): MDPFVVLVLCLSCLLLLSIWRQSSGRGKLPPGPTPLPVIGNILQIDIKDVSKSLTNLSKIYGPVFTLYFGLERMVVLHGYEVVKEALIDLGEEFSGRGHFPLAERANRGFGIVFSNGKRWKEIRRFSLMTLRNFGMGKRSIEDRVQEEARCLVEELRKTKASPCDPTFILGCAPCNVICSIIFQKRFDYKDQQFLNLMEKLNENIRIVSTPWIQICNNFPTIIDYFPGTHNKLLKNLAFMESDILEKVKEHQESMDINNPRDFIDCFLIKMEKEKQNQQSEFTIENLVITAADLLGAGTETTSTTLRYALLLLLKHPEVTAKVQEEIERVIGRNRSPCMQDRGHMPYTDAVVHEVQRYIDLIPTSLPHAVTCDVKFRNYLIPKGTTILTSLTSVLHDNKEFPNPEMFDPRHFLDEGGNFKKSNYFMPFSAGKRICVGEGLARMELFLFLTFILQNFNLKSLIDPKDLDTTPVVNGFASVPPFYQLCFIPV
Chain of Apoptosis regulator Bcl-2 (Homo sapiens) (P10415 whole entry, looked up): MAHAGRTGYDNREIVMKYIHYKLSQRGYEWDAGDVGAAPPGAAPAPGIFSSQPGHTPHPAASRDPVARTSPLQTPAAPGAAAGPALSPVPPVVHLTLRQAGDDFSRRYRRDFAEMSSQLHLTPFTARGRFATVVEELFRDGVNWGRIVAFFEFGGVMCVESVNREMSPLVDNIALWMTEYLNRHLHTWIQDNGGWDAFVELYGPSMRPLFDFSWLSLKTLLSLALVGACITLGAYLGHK
Chain of Broad substrate specificity ATP-binding cassette transporter ABCG2 (Homo sapiens) (Q9UNQ0 whole entry, looked up): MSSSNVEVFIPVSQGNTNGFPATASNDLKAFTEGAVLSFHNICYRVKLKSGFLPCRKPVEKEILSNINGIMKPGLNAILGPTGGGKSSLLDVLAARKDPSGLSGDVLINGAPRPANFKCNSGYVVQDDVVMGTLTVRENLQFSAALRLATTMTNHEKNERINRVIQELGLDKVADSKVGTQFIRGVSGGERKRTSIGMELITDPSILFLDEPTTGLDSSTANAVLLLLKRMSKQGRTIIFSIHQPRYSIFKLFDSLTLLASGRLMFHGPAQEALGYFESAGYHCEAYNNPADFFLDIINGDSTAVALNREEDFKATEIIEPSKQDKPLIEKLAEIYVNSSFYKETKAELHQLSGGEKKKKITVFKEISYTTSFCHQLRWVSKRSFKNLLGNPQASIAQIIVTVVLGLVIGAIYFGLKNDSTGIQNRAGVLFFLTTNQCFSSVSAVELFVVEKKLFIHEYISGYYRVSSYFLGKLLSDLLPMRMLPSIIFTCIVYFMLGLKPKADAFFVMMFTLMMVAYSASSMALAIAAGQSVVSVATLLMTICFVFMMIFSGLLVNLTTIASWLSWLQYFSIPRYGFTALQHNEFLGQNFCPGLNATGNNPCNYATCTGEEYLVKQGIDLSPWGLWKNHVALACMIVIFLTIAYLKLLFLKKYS

`CCCCCCc1ccc(O)cc1O`: the outcome in [1], in [2], in experiment [3], in experiment [4], in [5] and in [6] was inactive. Further, the compound was called inactive (in experiment [7]; in experiment [8]; in [9]; in experiment [10]; with BCL2L11 (gene 10018); in experiment [11]). Further, the call (in experiment [12]; in experiment [13]; with Caspase-3 (Homo sapiens); in experiment [14]; in experiment [15]; in [16]) was inactive. The result in [17] and in experiment [18] was inactive.

For `CC(C)c1cccc(C(C)C)c1N1C(=O)c2ccc(O)cc2C1=O`, the AC50 in experiment [1] is 89.9 µM (active); in experiment [2], 29 µM (active); in [3] it was 50 µM (active); in experiment [4] it was 74.8 µM (active); in experiment [6], 91.6 µM (active); in [8], 50 µM (active). The AC50 in experiment [10] is 79.9 µM (active); in [12], 86.2 µM (active); in experiment [17] it was 88.6 µM (active); in experiment [18] it was 91.5 µM (active). Besides, the call (in experiment [5]; in [7]; in experiment [9]; in the experiment with BCL2L11 (gene 10018); in experiment [11]; in [13]) was inactive. Further, the result (with Caspase-3 (Homo sapiens); in [14]; in [15]) was inactive.

For `O=C(CCCCCCCCc1cccnc1)N1CCC(C=C(c2ccccc2)c2ccccc2)CC1`, the half-maximal activity concentration (AC50) was 14.3 µM (active) in experiment [1]; 13.2 µM (active) in [3]; 50 µM (active) in [5]; 13.7 µM (active) in experiment [6]; 30.9 µM (active) in experiment [8]; 24.3 µM (active) in [10]. In addition, the AC50 with BCL2L11 (gene 10018) is 27.3 µM (active); in experiment [11], 29.6 µM (active); in [12], 16.6 µM (active); with Caspase-3 (Homo sapiens), 61.9 µM (active); in [15] it was 17 µM (active); in experiment [17], 12.3 µM (active). In [18], the AC50 was 34.9 µM (active). The compound was classed as inactive in experiment [2], in experiment [4], in experiment [7], in experiment [9], in experiment [13] and in [14].

As usually defined, the AC50 is the concentration giving half of the maximal activity seen.
